Source: PubChem
This is a sample that favours compounds with a hit; in the whole collection about 9.4% have one here.
NPC1 promoter act – qHTS Assay for NPC1 Promoter Activators; Potency, µM (series often up to 9.22 µM), hits mostly activators; 320,000 compounds, 2.4% hits; Huh7 NPC1 promoter luciferase reporter, 24 h; AID 485313, 2010; also: nearly all actives have a fitted effect of over 60% in size
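Stably transfected Huh7 (NPC1 promoter→luciferase), 1500 cells/well in Opti-MEM + 10% FBS, 2 h settle, then compound 24 h at 37 °C. Luminescence after 10 min with Amplite reagent.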
SMN2 splice enh – qHTS Assay for Enhancers of SMN2 Splice Variant Expression | Potency, µM (top dose mostly 46.1 µM), most hits filed as activators | HEK293 SMN2-luciferase splicing reporter, luminescence, 30-36 h | 210,000 compounds, 2.8% hits; also: nearly all actives have a fitted effect of over 55% in size
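HEK293 cells carry an SMN2 minigene-luciferase reporter in which exon 7 inclusion puts luciferase in frame. Cells were seeded at 2000 cells/well, attached for 10-12 hours, then exposed to compounds for 30-36 hours at 37C before ONE-Glo luminescence.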
ELG1 DNA repair – qHTS screen for small molecules that inhibit ELG1-dependent DNA repair in human embryonic kidney (HEK293T) cells expressing luciferase-tagged ELG1; Potency, µM (titrated, usually from 46.1 µM), usual class: inhibitors; HEK293T ELG1-luciferase reporter, luminescence, 16 h; DNA damage induced by 5-fluorouridine; AID 504467, 2011; 330,000 compounds, 2.3% hits; also: nearly all actives have a fitted effect of over 55% in size
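Luminescence from the luciferase reporter, measured 30 min after ONE-Glo reagent at room temperature, was the read-out. Beforehand, 2,000 cells per well were exposed for 16 hr at 37 °C to 5-fluorouridine together with compound or vehicle.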
Rab9 promoter act – qHTS Assay for Rab9 Promoter Activators; AID 485297, 2010; Huh7 Rab9 promoter-luciferase reporter, luminescence, 24 h; 320,000 compounds, 2.8% hits; Potency, µM (highest dose often 9.22 µM), hits mostly activators; also: nearly all actives have a fitted effect of over 60% in size
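Quantitative HTS format; Huh7 Rab9-luciferase reporter cells (1500/well) receive compound 2 h post-plating, incubate 24 h at 37 °C, then get luciferase reagent for 10 min before luminescence reading.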
FLuc modulator – qHTS profiling assay for firefly luciferase inhibitor/activator using purifed enzyme and Km concentrations of substrates (counterscreen for miR-21 project); purified FLuc, Km substrates, luminescence inhibition; AID 588342, 2011; 360,000 compounds, 6.9% hits; Potency, µM (highest dose often 57.5 µM), hits mostly inhibitors; also: nearly all actives have a fitted effect of over 55% in size
Target sequence (P08659 whole entry, looked up): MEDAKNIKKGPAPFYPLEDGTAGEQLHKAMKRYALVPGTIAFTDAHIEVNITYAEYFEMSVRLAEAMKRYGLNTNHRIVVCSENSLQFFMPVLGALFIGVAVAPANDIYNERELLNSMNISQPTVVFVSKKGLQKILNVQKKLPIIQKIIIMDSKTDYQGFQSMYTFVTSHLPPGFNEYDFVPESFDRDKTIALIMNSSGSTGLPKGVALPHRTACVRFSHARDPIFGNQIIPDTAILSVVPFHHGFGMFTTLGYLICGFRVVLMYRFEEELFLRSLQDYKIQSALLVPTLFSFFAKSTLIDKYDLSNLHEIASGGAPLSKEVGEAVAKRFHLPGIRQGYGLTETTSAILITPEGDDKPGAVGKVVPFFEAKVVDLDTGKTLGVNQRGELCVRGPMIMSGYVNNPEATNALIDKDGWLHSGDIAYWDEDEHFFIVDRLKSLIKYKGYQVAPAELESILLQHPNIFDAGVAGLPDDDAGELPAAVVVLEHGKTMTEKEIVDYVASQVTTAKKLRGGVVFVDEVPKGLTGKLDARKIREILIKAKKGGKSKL
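Biochemical qHTS of compounds, final roughly 60 µM downward over six points, against 10 nM purified firefly luciferase using Km concentrations of substrates (10 uM D-luciferin, 10 uM ATP) in Tris acetate pH 7.5 buffer; luminescence output.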
ELG1 genotoxic – qHTS screen for small molecules that induce genotoxicity in human embryonic kidney (HEK293T) cells expressing luciferase-tagged ELG1 | HEK293T ELG1-luciferase reporter, luminescence, 16 h | Potency, µM (titrated, usually from 46 µM), actives largely listed as activators | 330,000 compounds, 1.3% hits | AID 504466, 2011; also: nearly all actives have a fitted effect of over 60% in size
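Step 1: seed 2,000 HEK293T ELG1-luciferase cells per well. Step 2: add compound or DMSO, incubate 16 hr at 37 °C. Step 3: ONE-Glo, 30 min at room temperature, read luminescence.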
A number is an active result; – = inactive; ? = inconclusive; · = not tested or not shown; [ ] = dose if it differs, or a comment. Calls follow the shape of the dose curve; as a rule, active = well fitted curve in the direction sought with a large enough effect; inconclusive = small, poorly fitted or top-dose-only effect, or another doubt; inactive = no such curve, though single readings can be large; an effect the other way counts as inactive or inconclusive.

SMILES	NPC1 promoter act	SMN2 splice enh	ELG1 DNA repair	Rab9 promoter act	FLuc modulator	ELG1 genotoxic
CN(C)S(=O)(=O)Oc1ccsc1C(=O)Nc1ccccc1Cl	–	–	–	–	–	–
O=C(c1ccc2oc(CCCc3ccccc3)nc2c1)N1CCCC(CCCO)C1 (centres undefined)	–	·	?	–	–	–
COc1ncc2nc(C)c(=O)n(C)c2n1	·	–	·	·	·	·
O=C(CN1CCCC1)N1c2ccccc2C=Cc2ccccc21	–	–	–	–	–	–
CCn1c(COc2cccc(C)c2C)nnc1SCC(=O)N1CCN(c2ccc(OC)cc2)CC1	–	–	10.3µM	–	–	–
CCN(CC)CCCN(C(=O)c1ccco1)c1nc(-c2ccc(C)cc2)cs1	–	·	–	–	–	–
O=C(NCCc1csc(-c2cccnc2)n1)c1c(F)cccc1F	–	·	–	–	?	–
c1ccc(Nc2ccccn2)nc1	–	·	–	–	–	–
CCOc1ccc(N2CC(O)Cn3c2nc2c3c(=O)n(CCCc3ccccc3)c(=O)n2C)cc1 (centres undefined)	–	–	?	–	–	–
O=C(O)c1cc2c(cc1NC(=O)c1ccccc1C(F)(F)F)OCCCO2	–	·	–	–	–	–
CN(C)CCNc1oc(/C=C/c2ccccc2)nc1C#N	–	–	?	–	–	–
O=C(NCCN1C(=O)C2C3C=CC(C3)C2C1=O)Nc1ccc(Br)cc1 (centres undefined)	3.2µM	11µM	?	2.2µM	11µM	8.2µM
CC(C)(C)NC(=O)c1cc(-c2ccc3c(c2)OCO3)nc2ccccc12	–	·	–	–	17µM	–
COc1ccc(NC(=O)c2cc3c(=O)n4ccccc4nc3n2C)cc1OC	–	–	–	–	–	–
NNc1nc2ccc(F)cc2s1	–	–	?	–	19µM	?
Cc1c(Cl)cccc1NC(=O)CC(c1ccc(F)cc1)N1Cc2ccccc2C1=O (centres undefined)	·	·	·	·	–	·
Cc1cc(C)cc(NC(=O)Nc2ccc3c(c2)N(C)C(=O)CS3)c1	–	–	?	–	?	–
COc1ccc2nc(NC(=O)C3CCCN(S(=O)(=O)c4cccs4)C3)sc2c1 (centres undefined)	–	–	?	–	?	–
COc1ccc2c(c1)CC/C(=C/c1cc(OC)c(OC)c(OC)c1)C2=O	–	–	18µM	–	–	–
CC(OC(=O)c1ccc(NC(=O)CC#N)cc1)C(=O)NC(c1ccccc1)c1ccccc1 (centres undefined)	·	·	–	·	·	–
CCN(CC)c1ccc(N=Cc2cc(Br)ccc2O)cc1	–	–	?	–	9.5µM	–
Cc1c(-c2nc(-c3ccccc3F)no2)nnn1-c1cc(F)ccc1F	·	·	·	·	0.17µM	·
COc1ccc(/C=C2\SC(=S)N(CC(=O)N3CCN(C)CC3)C2=O)cc1	–	·	–	–	10.7µM	–
CNC(=O)/C(C#N)=C/c1c(N(Cc2ccccc2)Cc2ccccc2)nc2ccccn2c1=O	–	–	18µM	–	–	–
COC(=O)c1ccc(C(=O)NC(=S)Nc2nc3c(s2)CCCC3)cc1	4µM	?	?	?	15µM	–
SMILES	NPC1 promoter act	SMN2 splice enh	ELG1 DNA repair	Rab9 promoter act	FLuc modulator	ELG1 genotoxic
CC(C)(C)c1ccc(OCC(=O)Nc2ccncc2)cc1	–	·	–	–	6µM	–
Cc1cc(Cc2cc(C)cc(C(C)(C)C)c2O)c(O)c(Cc2cc(C)cc(C(C)(C)C)c2O)c1	·	–[9.22 µM]	·	·	·	·
Clc1ccc(-c2noc(COc3ccccc3)n2)cc1	–	–	?	–	13.5µM	–
O=[N+]([O-])c1ccc(F)cc1OCc1nc(-c2cccs2)no1	–	16µM	?	?	9.5µM	?
Cc1c(C(=O)Nc2cc(S(=O)(=O)N3CCOCC3)ccc2N2CCN(C)CC2)oc2ccccc12	–	·	16.4µM	–	–	–
O=C(C1CCN(Cc2nc(-c3ccc(Cl)cc3)no2)CC1)N1CCOCC1	–	·	–	–	–	–
CCc1nnc(NC(=O)/C=C/c2cccs2)s1	?	?	?	3.5µM	–	23µM
Cc1nc2ccccn2c1C(=O)N/N=C/c1ccc2c(c1)OCO2	–	?	?	–	12µM	?
Cn1nnnc1SCCCNCc1cc(Br)ccc1OCc1ccccc1F	·	·	·	·	–	·
Cc1cc(C)cc(OC(=O)CCN2C(=O)c3ccccc3C2=O)c1	–	–	–	–	–	–
Cc1cccn2c(=O)nc(SCC(=O)c3ccc(Cl)cc3)nc12	–	·	?	–	–	?
O=C(Nc1ccc(-c2ccc([N+](=O)[O-])cc2)cc1)c1ccccc1F	–	?	?	–	–	–
COc1ccc(OC)c(-c2csc(NC(=O)Cc3ccccc3OC)n2)c1	–	·	–	–	9.5µM	–
Cc1ccc(NC(=O)c2ccc3c(c2)OCO3)cc1S(=O)(=O)N1CCOCC1	–	·	18µM	–	·	–
CC1CCCC(C)N1C(=O)CSc1nnc(-c2cccs2)o1 (centres undefined)	1.12µM	11.2µM	?	1.58µM	12µM	?
CC/C=C1/OC(=O)c2ccccc21	·	–	·	·	·	·
O=C1c2c(O)ccc(O)c2C(=O)c2c(NCCNCCO)ccc(NCCNCCO)c21	–	–	11µM	–	19µM	–
CCc1cc2c(=O)oc(-c3ccc(Br)cc3)nc2s1	–	·	?	–	6µM	–
CCOc1ccccc1CNC(=O)C1CCN(c2nnc(-n3c(C)ccc3C)s2)CC1	·	·	·	·	–	·
COC(=O)c1ccc(NC(=O)CCn2cccn2)cc1	·	·	·	·	–	·
Cc1c(CCC(=O)NCC(=O)NCC(=O)O)c(=O)oc2cc3oc4c(c3cc12)CCCC4	–	·	–	–	21µM	–
Cc1cc(NC(=O)c2cc(-c3ccccn3)nc3ccc(Br)cc23)no1	–	·	–	–	–	–
CN(C)C(/C=C/Nc1ccc(F)cc1F)=C(C#N)C#N	–	–	–	–	–	–
CC(C)(C)c1ccc(-c2noc(CCC(=O)NCc3ccco3)n2)cc1	–	–	–	–	2.7µM	–
C/C(Cl)=C\Cn1c(Nc2ccccc2)nc2c1c(=O)n(C)c(=O)n2C	–	–	11.2µM	–	–	–
SMILES	NPC1 promoter act	SMN2 splice enh	ELG1 DNA repair	Rab9 promoter act	FLuc modulator	ELG1 genotoxic
CC1=NN(c2cccc(C(=O)O)c2)C(=O)/C1=C\C=C/c1ccccc1	–	–	?	–	2.39µM	–
Cc1nc(C)c(-c2csc(Nc3ccc(N)cc3)n2)s1	?	·	?	–	11µM	–
COc1ccccc1NC(=O)c1ccc(-c2ccccc2F)o1	–	?	?	?	–[2.3 µM]	–
CCN(CC)S(=O)(=O)c1cccc(S(=O)(=O)c2cccc(S(=O)(=O)N(CC)CC)c2)c1	–	–	8.9µM	–	–	–
CCc1ccccc1NC(=O)COc1ccc2c(c1)OCO2	–	–	–	–	–	–
CCOC(=O)/C=C(\C)Sc1cc(O)c2ccccc2c1O	–	·	?	–	9.53µM	–
CC(C)C(=O)N1CCN(c2ccccc2NC(=S)NC(=O)c2cccs2)CC1	–	–	?	–	–	–
Cc1c(C)c(C)c(CC2(C)CSC2)c(CC2(C)CSC2)c1C	·	–[9.22 µM]	·	·	·	·
